An excerpt weighted towards active compounds, which were near 10% of everything screened.
L major viab: inhibitors of Leishmania major promastigote growth; Leishmania major promastigotes, resazurin fluorescence viability; inhibition, % at 10 µM; 200,000 compounds, 9% hits; AID 1063; in the data active = inhibition above about 50%;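 also: promastigotes grown with compound for 44 hours at 28 °C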
HCT116 PTEN-null: growth suppressors of cells with PTEN tumor suppressor deletion; viability, % at 10 µM; HCT116 PTEN-null viability, CellTiter-Glo, 60 h; active compounds read low; 140,000 compounds, 1.2% hits;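 active = viability at or below a set limit, 4 SD under the median of all tested compounds, cut at about 3.7% in these data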;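 also: PTEN knockout HCT116 line with beta catenin targeted HCT116 as companion control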
ROMK primary: modulators of human ROMK potassium channel | Tet-inducible ROMK, thallium flux fluorescence; actives lie on both sides | B-score at 10 µM | 130,000 compounds, 2% hits | AID 1918;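 active = signal ratio slope over the read window, or its plate-corrected B-score, at least 3 SD from the plate mean, either direction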;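 also: B-score of the F/F0 ratio slope over 7 to 12 s after thallium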
Target sequence (P48048 whole entry, looked up): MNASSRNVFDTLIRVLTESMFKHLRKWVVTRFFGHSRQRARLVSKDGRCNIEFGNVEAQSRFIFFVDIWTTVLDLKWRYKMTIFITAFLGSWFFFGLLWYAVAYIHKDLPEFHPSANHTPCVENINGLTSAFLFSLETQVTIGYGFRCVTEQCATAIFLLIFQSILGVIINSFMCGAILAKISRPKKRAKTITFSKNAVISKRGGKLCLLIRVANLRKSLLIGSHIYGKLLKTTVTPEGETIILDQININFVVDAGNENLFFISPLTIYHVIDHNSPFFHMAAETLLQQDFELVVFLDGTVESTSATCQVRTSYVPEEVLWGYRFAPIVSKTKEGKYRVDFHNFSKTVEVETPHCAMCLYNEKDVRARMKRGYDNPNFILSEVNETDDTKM
bCat KO growth: beta-catenin-lacking colon tumor cell growth suppression; HCT116 beta-catenin knockout viability, CellTiter-Glo, 60 h; active compounds read low; 140,000 compounds, 1.5% hits; AID 818; viability, % at 10 µM;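 active = viability at or under a set limit, the compound median less 4 SD, cut at about 6% in these data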;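 also: 0% = Hyamine 1622 control at 20 µM and 100% = untreated cell control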
p97 inhibitor: blocks human p97 ATPase activity; recombinant p97 ATPase, Kinase-Glo ATP luminescence, 3 h; inhibition, % at 8 µM; 220,000 compounds, 0.42% hits; AID 1481; in the data active = inhibition above about 15%;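 also: 0% = DMSO vehicle and 100% = wells lacking enzyme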
Insulin prom inh: TRM-6 insulin promoter activity inhibition. inhibition, % at 2 µM. TRM-6 cells (human fetal islet line), insulin promoter-eGFP reporter, imaging; reporter expression induced with tamoxifen. 130,000 compounds, 0.9% hits;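 active = inhibition above the mean plus 3 SD, with well images judged a real hit on visual review, cut at about 60% in these data, passing the limit was not always enough; inconclusive = inhibition over the cutoff but images rejected on review; inactive = inhibition not above the cutoff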
ROMK retest: retested hit modulating human ROMK potassium channel | shares compounds with ROMK primary | ROMK thallium flux, fluorescence ratio; active compounds read low | normalized thallium flux (F/F0 slope) at 10 µM | 3,000 compounds, 54% hits;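 active = Flux at 10 µM at least 3 SD below or above vehicle control mean in one or both replicates; inconclusive = no clear call, values can overlap the other calls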
An asterisk follows results filed as active; ? = inconclusive; / = not tested or not shown.

SMILES	L major viab	HCT116 PTEN-null	ROMK primary	bCat KO growth	p97 inhibitor	Insulin prom inh	ROMK retest
CC(=O)OCCNC(=O)Cn1cnc2c1c(=O)n(C)c(=O)n2C	19	102	/	92	4	/	/
CCOc1cc(CNCCc2ccc(S(N)(=O)=O)cc2)ccc1OCC(=O)NC(C)(C)C	-3	70	0.54	68	0	-17	/
COc1ccc(CCNC(=O)CSc2ccccc2)cc1OC	2	97	0.36	102	-3	-44	/
Cc1cc(=O)oc2cc(NC(=S)NCc3ccccn3)ccc12	21	/	-6.6*	/	4	-11	0.047*
O=[N+]([O-])c1ccccc1S(=O)(=O)N1CCN(CC2CC3C=CC2C3)CC1 (centres undefined)	4	/	-1.1	/	10	15	/
O=C(Cc1ccc(Br)cc1)NC1CCSC1=O (centres undefined)	-2	/	0.087	/	2	12	/
NS(=O)(=O)c1ccc(CNC(=O)Cc2c(F)cccc2Cl)cc1	-1	/	0.35	/	2	26	/
COc1ccc(CN(Cc2cc3ccc(C)cc3[nH]c2=O)Cc2nnnn2C2CCCC2)cc1	/	39	/	60	/	/	/
Cc1cc(C)c2c(n1)sc1c(-c3ccccc3)c(C#N)c(N)nc12	-2	55	0.56	67	0	-90	/
C=CCn1c2ccccc2c2nnc(SCCCn3c(=O)[nH]c4ccccc43)nc21	18	60	/	66	2	-371	0.065*
O=C(c1cccc(COc2cccc3ccccc23)c1)N1CCCC1	-4	60	-3.5*	64	1	-276	0.087
CCOC(=O)c1cnc2ccccc2c1NCCO	-3	91	/	98	5	11	/
O=C(c1ccc([N+](=O)[O-])cc1)N(Cc1ccc(Br)cc1)N1C(=O)CCCC1=O	2	110	-7.3*	101	-1	33	0.037*
O=C(COc1ccc([N+](=O)[O-])cc1)NNC(=O)c1cccs1	-6	/	0.65	/	1	/	/
CCOC(=O)C(CCCCOc1ccc([N+](=O)[O-])cc1)C(=O)OCC	2	88	/	88	-2	0	/
Cc1ccccc1N(CC(=O)N/N=C/c1cc(Br)c(C)o1)S(C)(=O)=O	4	101	-0.073	104	-2	31	/
CS(=O)(=O)n1nc(OC(=O)c2cc(Br)ccc2Cl)cc1N	-3	/	-3*	/	-6	25	0.054*
O=C(NCCc1c[nH]c2ccccc12)C(=O)NCC(c1ccco1)N1CCN(c2ccc(F)cc2)CC1 (centres undefined)	-3	82	0.017	82	3	6	/
CC12CC3(C)CC(C)(C1)CC(C(=O)NC(=S)N1CCCC1)(C2)C3	0	/	0.16	/	1	-25	/
COc1cc(/C=C/C(=O)c2ccccc2O)cc(OC)c1OC	13	/	0.0057	/	2	20	/
CCOC(=O)c1cc(=O)c2ccc(OCC(=O)Nc3ccc(F)cc3)cc2o1	/	/	/	/	6	/	/
CCCC(C)NC(=O)COC(=O)c1cccc(NS(C)(=O)=O)c1 (centres undefined)	/	/	/	/	11	/	/
COC(=O)CNC(=O)c1cc(-c2ccncc2)nc2c(C)c(Cl)ccc12	13	/	-0.35	/	-11	/	/
COc1ccc(NC(=O)CCNS(=O)(=O)c2ccc3c(c2)CCC(=O)N3)cc1	-2	98	/	105	-5	-52	/
CC(C)c1ccc(NC(=O)C2CCCN(S(=O)(=O)c3cnc[nH]3)C2)cc1 (centres undefined)	-6	97	/	98	-2	/	/
SMILES	L major viab	HCT116 PTEN-null	ROMK primary	bCat KO growth	p97 inhibitor	Insulin prom inh	ROMK retest
CCn1nnc(NC(=O)COc2ccc([N+](=O)[O-])cc2)n1	/	/	/	/	6	/	/
CC(CCc1ccccc1)NC(=O)/C=C/c1ccccc1 (centres undefined)	-4	92	/	93	0	19	/
OCCCCNCc1ccc(OCc2ccc(Cl)cc2Cl)cc1	101*	1.6*	/	1.8*	4	20	0.053*
O=C(NC1CC1)C1CCN(C2CCN(C(=O)CSc3ccccc3)CC2)CC1	/	/	/	/	-7	/	/
Cc1nn2c3ccccc3n(CCN3CCCCC3)c2nc1=O	-2	101	/	94	4	-30	/
O=C(Nc1nc2n(n1)C(c1ccccc1)C=C(c1ccccc1)N2)c1ccco1 (centres undefined)	2	83	/	95	-4	/	0.066*
CCOCCCNC(=O)/C(C#N)=C/c1ccc(C)o1	-4	/	-0.15	/	1	/	/
CC(=O)Nc1ccc(NC(=S)NC(=O)/C=C/c2ccc(Cl)cc2)cc1	5	/	0.21	/	6	/	/
CCOC(=O)C1=C(N)OC(CCl)=C(C#N)C1c1ccsc1 (centres undefined)	57*	90	-3.5*	83	4	0	0.06*
Cc1ccc(C(=O)NNC(=O)C2CCN(c3nccc(C)n3)CC2)cc1	-3	96	/	94	-1	43	/
Oc1c(Br)cc(Br)cc1C=NCc1ccccc1	-14	/	3.9*	/	13	/	?
Cc1ccc(SCCN)cc1C	4	/	-3*	/	2	/	0.068*
CC(C)NS(=O)(=O)c1ccc(CCC(=O)O)cc1	-7	85	/	89	8	27	/
CCC(Sc1ncccn1)C(=O)Nc1cc(C)on1 (centres undefined)	-6	100	/	97	-2	-259	/
CC(=O)N1CCN(C(=O)CC2OC(=O)c3ccccc32)CC1 (centres undefined)	4	70	/	65	-5	-6	/
O=C(/C=C/c1ccc(Cl)cc1Cl)NCc1ccncc1	6	92	/	82	-8	26	/
Cc1ccc(Nc2nnns2)cc1C	18	99	-3*	97	4	-27	?
COCCOC(=O)C1=C(C)N(c2ccccc2)C(=S)NC1c1ccccc1C(F)(F)F (centres undefined)	15	/	0.03	/	-1	7	/
O=c1[nH]c2ccc(S(=O)(=O)NCCO)cc2[nH]1	-6	/	1.5*	/	6	/	0.075
COc1ccc(OC)c(CNCCNC(=O)c2ccco2)c1	-6	91	0.67	89	3	32	/
COc1cc(/C=N/N=C(N)N)ccc1OCc1ccccc1Cl	101*	/	-3.7*	/	13	/	0.055*
COc1ccccc1N1N=C(C(=O)c2ccccc2)C2C(=O)N(c3ccc(Br)cc3)C(=O)C21 (centres undefined)	/	/	/	/	4	/	0.065*
Cc1ccc(CSCCNC(=O)c2ccc(Cl)c(S(=O)(=O)N3CCOCC3)c2)cc1	4	64	-4*	60	-2	-142	0.074
N#CC1=C(N)NC(SCc2ccc(Cl)cc2)=C(C#N)C12CCCCC2	99*	49	-0.85	64	-4	-93	0.062*
O=Cc1cccc(OC(=O)c2ccc(Cl)cc2Cl)c1	0	101	3*	89	14	-57	0.088
Clc1ccc(COc2cccc(CNCc3ccncc3)c2)cc1	94*	/	-3.8*	/	-7	/	0.071
O=C(Nc1cccc(Cl)c1N1CCOCC1)c1ccc([N+](=O)[O-])o1	/	/	/	/	4	/	/
COc1ccc(Cn2nnnc2C(c2ccc(C)cc2)N2CCN(C3CCCC3)CC2)cc1 (centres undefined)	14	87	/	78	-1	-23	0.053*
c1ccc(CCC2CCCCN2Cc2nc(C3CC3)no2)cc1 (centres undefined)	9	/	-1.4	/	1	/	/
O=C(Nc1nnc(-c2ccco2)s1)c1ccccc1	-11	103	/	99	4	/	/

Assay outcomes from PubChem.
